Each structure is given as a SMILES string. Over roughly 110,000 compounds, “z-score” has its median near -0.1; the highest 2% begin near 2. What follows is part of a selection rich in the highest values, with near analogues and random picks from the rest. Active and inactive are the calls of the source.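 The calls were made as follows: active = z-score in the third read window above 3 or below -3; inactive = the rest.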

Sequence of Metabotropic glutamate receptor 8 (Rattus norvegicus) (P70579 whole entry, looked up): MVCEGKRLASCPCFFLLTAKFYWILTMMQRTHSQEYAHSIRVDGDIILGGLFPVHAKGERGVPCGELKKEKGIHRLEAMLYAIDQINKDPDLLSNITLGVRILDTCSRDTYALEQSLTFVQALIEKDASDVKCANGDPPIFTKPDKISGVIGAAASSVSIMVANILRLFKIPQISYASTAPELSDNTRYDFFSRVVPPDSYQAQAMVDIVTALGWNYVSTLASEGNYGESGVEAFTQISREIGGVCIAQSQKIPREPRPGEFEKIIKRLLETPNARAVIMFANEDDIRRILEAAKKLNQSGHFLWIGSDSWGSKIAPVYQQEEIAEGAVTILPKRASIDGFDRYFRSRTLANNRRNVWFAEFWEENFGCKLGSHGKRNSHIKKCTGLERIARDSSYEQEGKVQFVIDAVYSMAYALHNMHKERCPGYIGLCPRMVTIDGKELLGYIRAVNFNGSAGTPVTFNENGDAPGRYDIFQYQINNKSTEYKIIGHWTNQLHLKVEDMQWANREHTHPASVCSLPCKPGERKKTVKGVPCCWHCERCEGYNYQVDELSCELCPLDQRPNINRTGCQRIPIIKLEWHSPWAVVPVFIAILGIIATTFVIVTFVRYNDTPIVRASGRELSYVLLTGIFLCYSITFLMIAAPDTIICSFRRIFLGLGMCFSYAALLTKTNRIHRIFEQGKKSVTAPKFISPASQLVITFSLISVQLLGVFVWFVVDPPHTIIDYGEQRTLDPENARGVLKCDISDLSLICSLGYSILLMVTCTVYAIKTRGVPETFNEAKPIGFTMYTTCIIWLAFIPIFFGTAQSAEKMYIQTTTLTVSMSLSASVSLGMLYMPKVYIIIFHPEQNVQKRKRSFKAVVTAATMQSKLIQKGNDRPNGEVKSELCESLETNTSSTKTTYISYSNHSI

This assay has as its target Metabotropic glutamate receptor 8 (Rattus norvegicus) (UniProt P70579). The assay is described as follows: rat mGluR8 modulators via GIRK flux, primary screen, cell-based, thallium flux, HTS (AID 488969). The note with it: HEK293 rat mGluR8, GIRK (G protein-gated inwardly rectifying potassium channel) thallium flux, FluoZin2; at 10 µM; stronger effect = higher value; submaximal glutamate (EC20) added with thallium.
`Cc1nn(-c2ccccc2)c(C)c1/C=N/n1c(-c2ccc(Cl)cc2)n[nH]c1=S` showed a z-score of 0.338.

Compound `Cc1cccc(-n2c(SCC(=O)Nc3ncc(Cl)cc3Cl)nc3ccccc32)c1` yielded a z-score of -0.585.

In turn, `CCc1ccc(-c2nc(-c3ccncc3)no2)cc1` came in with a z-score of 2.31.

The compound `Cc1csc(SCC(=O)Nc2nc(-c3ccccc3)cs2)n1` had a z-score of 1.07.

`CC1CN(Cc2ccccn2)CCC1=O` (stereo unspecified) came in with a z-score of -0.215.

On to `O=C(CSc1nc2ccccc2c(=O)n1Cc1ccco1)NCc1ccco1`, for which the z-score is -0.352.

With `CC(=O)c1ccc(N2CCN(C(=O)CCCn3c(=S)[nH]c4cc5c(cc4c3=O)OCO5)CC2)cc1`, the z-score stood at 2.56.

`Cc1cc(C)cc(NS(=O)(=O)c2ccc(NC(=S)Nc3ccccc3)cc2)c1` had a z-score of 9.02e-05.

Consider `COc1ccc(-c2nnc(Nc3nc4c(OC)cccc4s3)o2)cc1`, for which the z-score is 17.1 (active).

The compound `CCN(/N=C/c1cccs1)c1cc(=O)n(C)c(=O)[nH]1` showed a z-score of -0.0804.

The compound `CN(c1ccccc1C(=O)Nc1cccc(Cl)c1Cl)S(C)(=O)=O` returned a z-score of 0.0249.

In turn, `N#CCCN(Cc1ccccc1)C(=S)NC(=O)c1ccccc1` displayed a z-score of 2.39.

Consider `Oc1oc(-c2ccccc2)nc1/C=N/c1nccs1`, for which the z-score was found to be 1.54.

Turning to `COCCN(Cc1ccccc1)C(=S)Nc1ccc(OC(F)F)cc1`, the z-score is -0.227.

Turning to `COc1ccccc1CC(=O)N(CCC#N)CCC#N`, the z-score is -0.512.

`Cc1c(C(=O)NCc2ccccc2)oc2ccc(S(=O)(=O)N3CCC4(CC3)OCCO4)cc12` returned a z-score of -0.293.

For the compound `COc1ccc(C(=O)NC(=S)Nc2nc(C)c(C(=O)N(C)C)s2)cc1`, the z-score was -0.0547.

`CCOC(=O)C1=C(C)N(C)C(=O)NC1c1cc2c(cc1Br)OCO2` (stereo unspecified) yielded a z-score of 1.61.

`Cc1cc(-c2n[nH]c(=S)n2/N=C/c2ccc(C)s2)n[nH]1` showed a z-score of -0.0648.

On to `Cc1cc(C(=O)CSc2nnc(-c3ccncc3)n2-c2ccccc2)c(C)n1C`, for which the z-score is 4.58 (active).

Turning to `COc1ccc(-n2c(COc3ccc4ccccc4c3)nnc2SCC(=O)NCc2ccco2)cc1`, the z-score was 0.832.

Turning to `CC1CN(C(=O)C2CC2)C(C)CN1C(=O)C1CC1` (stereo unspecified), the z-score was 0.00492.

Consider `Cc1ccccc1C(=O)NNC(=S)NC(=O)c1ccc(Cl)cc1Cl`, for which the z-score was 4.35 (active).

In turn, `c1ccc(-c2ccn3nnnc3n2)cc1` came in with a z-score of -0.244.

In the case of `CCC1=NN(C(=O)c2cccc(Br)c2)C(O)(c2ccc(Br)cc2)C1` (stereo unspecified), the z-score was 3.84 (active).

Compound `c1ccc(-c2ccccc2-c2nc(-c3ccncc3)no2)cc1` registered a z-score of -0.475.

`CC(C)(C)OC(=O)NCCc1nnc(SCC(N)=O)o1`: the z-score came out at -0.0953.

On to `CCOC(=O)C1=C(C)N=c2s/c(=C/c3ccccc3)c(=O)n2C1c1ccc(OC)c(OC)c1` (stereo unspecified), for which the z-score is -0.183.

`CCS(=O)(=O)NCCc1csc(-c2ccccc2)n1` showed a z-score of -0.276.

Compound `Cc1cc(Nc2ccccc2)n(-c2ccccc2)n1` had a z-score of 0.00239.

As for `CCc1ccc(-c2nc(CN3CCCC(C(=O)NCCc4ccc(OC)c(OC)c4)C3)c(C)o2)cc1` (stereo unspecified), the z-score amounted to 2.2.

`COc1ccc(N2C(=O)CC(Nc3ccc(C)cc3)C2=O)cc1` (stereo unspecified) came in with a z-score of -0.557.

Consider `Cc1c(N2C(=O)CS/C2=N\N=C\c2ccc(Cl)cc2)c(=O)n(-c2ccccc2)n1C`, for which the z-score was -0.118.

In turn, `COC(=O)[C@H](CCSC)NC(=O)N1CCC(C)CC1` showed a z-score of 0.07.

In the case of `CN1CCc2nc(SCc3ccc(Cl)cc3)c(C#N)c(-c3cccs3)c2C1`, the z-score is 0.101.

`COc1ccc(Cn2nnnc2C(c2ccccc2Cl)N2CCN(C3CCCC3)CC2)cc1` (stereo unspecified): the z-score is 1.79.

Compound `C=CCn1c(NC(=O)CC)c(C(=O)OCC)sc1=S` displayed a z-score of -0.979.

Compound `Cn1nc(C(F)(F)F)c2cc(NC(=O)OCC(C)(C)C)sc21` yielded a z-score of -1.03.

The compound `CC(C)(C)c1nnc(N/N=C/c2ccccc2O)n(N)c1=O` returned a z-score of -0.149.

Take `Clc1cccc(Cl)c1CO/N=C/c1c(-c2ccccc2)nc2n1CCS2`: the z-score stood at -0.177.

With `CCOC(=O)c1cnc(SCC(=O)Nc2nnc(CC)s2)nc1N`, the z-score is 0.763.

For `COc1cccc(N2CCN(Cc3nc(N)nc(Nc4ccccc4OC)n3)CC2)c1`, the z-score is -0.203.

As for `Fc1ccc(/C=N/n2c(-c3cccs3)n[nH]c2=S)cc1`, the z-score was 4.92 (active).

As to `Cc1ccc(S(=O)(=O)NC2CCCC2)cc1C`, the z-score is -0.157.

Compound `CCCC(=O)OCCNc1cc(SCCC(=O)OC)c2nonc2c1[N+](=O)[O-]` showed a z-score of -0.658.

The compound `C=CCn1c(NCCc2ccccc2)nc2c1c(=O)n(C)c(=O)n2C` came in with a z-score of 0.0292.

As for `Cc1ccc(C(=O)CC(=O)c2cc(Cl)ccc2O)cc1`, the z-score is 7.14 (active).

For `CCn1c(NC(C)=O)nc2ccccc21`, the z-score was -0.0713.

Consider `CCOc1ccc(C(=O)NCC(=O)OC2CCOC2=O)cc1OCC` (stereo unspecified), for which the z-score was -0.823.

As to `CNC(=S)NNC(=O)Cc1ccc(O)cc1`, the z-score is 0.306.

`O=c1oc(-c2ccco2)nc2ccccc12` gave a z-score of -0.973.

`CCOCC(=O)Nc1nnc(C2CCCCC2)s1` returned a z-score of 0.0573.

With `Fc1ccc2[nH]c3c(NCCN4CCOCC4)ncnc3c2c1`, the z-score worked out at 0.07.

Take `O=C(NC1CCCCC1)c1ccccc1-c1ccccc1`: the z-score is -0.176.

`COc1ccc(S(=O)(=O)N(C(C)=O)c2ccc(OC(C)=O)c3ccccc23)cc1[N+](=O)[O-]` returned a z-score of -0.812.

`COc1cc2[nH]c(=S)nc(NCC3CCCO3)c2cc1OC` (stereo unspecified) returned a z-score of 0.919.

In turn, `O=C(OCC#CCSc1nnc(-c2ccccc2)o1)c1cccs1` had a z-score of -0.745.

`CCc1cc(C(=O)NNC(=S)Nc2ccccc2C)cs1` yielded a z-score of 1.47.

With `Cc1cccc(C(=O)NCCc2nnc(SCC(=O)Nc3nc(C)cs3)n2C)c1`, the z-score came out at 2.62.

Compound `CCOc1ccc(C(C)=O)cc1N1C(=O)C2C3C=CC(O3)C2C1=O` (stereo unspecified) showed a z-score of -0.01.

`CC(C)OC(=O)c1cc2c(ccn2C)n1CC(=O)N(Cc1ccccc1)c1ccccc1`: the z-score is -0.243.

Take `Cn1ncc(Br)c1C(=O)N/N=C/c1cccc(OC2CSC2)c1`: the z-score is -0.309.

In the case of `CCOC(=O)c1ccc(N/C=C2/CCCC(C)C2=O)cc1` (stereo unspecified), the z-score was 0.315.

Consider `N=c1oc2ccccc2cc1-c1nc(-c2ccc(Cl)cc2)cs1`, for which the z-score was determined as -0.248.

For `CCOc1ccc2c(c1)c(N=Nc1cccc(C(=O)O)c1)c(O)n2C`, the z-score came to -0.0674.

In turn, `O=C(Nc1cnc2ccccn2c1=O)c1ccc(Cl)cc1` gave a z-score of -0.161.

In turn, `O=c1cc(-c2cccs2)oc2ccc(Cl)cc12` returned a z-score of -0.565.

Take `CCNC(=O)COC(=O)C1C(C(=O)OCC)=C(C)NC(C)=C1C(=O)OCC`: the z-score was found to be -0.145.

In turn, `Nn1c(SCC(=O)Nc2ccc3c(c2)OCCO3)nnc1-c1ccccn1` had a z-score of -0.0196.

Compound `CC(C)COP(=O)(c1ccc(N(C)C)cc1)C(O)c1ccncc1` (stereo unspecified) yielded a z-score of -0.817.

Compound `CCc1ccc(-c2nn(-c3ccccc3)cc2C2SCC(=O)N2Cc2ccco2)cc1` (stereo unspecified) showed a z-score of -0.102.

As for `Cc1ccc(C(=O)CC(=O)c2cccc(F)c2)c(O)c1`, the z-score was 8.38 (active).

The compound `COC(=O)c1ccc(NC(=O)CNCc2ccncc2)cc1` came in with a z-score of -0.143.

As to `COC(=O)c1ccc(NC(=S)NC(=O)c2cc(-c3ccccc3)nc3ccccc23)cc1`, the z-score is 8.36 (active).

On to `CCNC(=S)NNC(=O)c1cc(-c2cccc(C)c2)nc2ccccc12`, for which the z-score came out at 0.214.

On to `CCCS(=O)(=O)N1CCCC(c2nc(-c3ccc(OC)cc3)no2)C1` (stereo unspecified), for which the z-score was 0.0798.

`Cc1ccccc1C(=O)NC(=S)Nc1ccc(Oc2ccc(Cl)cc2)cc1` displayed a z-score of 2.74.

`N#C/C(=C/c1ccc(N2CCCC2)c([N+](=O)[O-])c1)c1nc2ccccc2[nH]1` registered a z-score of 0.0678.

On to `CC(C)c1ccc(Oc2cccc(C(=O)/C(C#N)=C/N(C)C)c2)cc1`, for which the z-score was -0.286.

Consider `O=C(NC(=S)NNC(=O)c1ccc(Cl)cc1Cl)c1cccnc1`, for which the z-score was -0.129.

Compound `Cc1ccccc1C(=O)N/N=C/c1ccc([N+](=O)[O-])s1` displayed a z-score of 2.95.

Consider `c1cn(C23CC4CC(CC(C4)C2)C3)cn1`, for which the z-score was 4.17 (active).

`Cc1ccc(-n2c(SCC(N)=O)nnc2-c2ccccn2)cc1` returned a z-score of 2.09.

For the compound `Cc1ccc(OC(=S)Nc2ccc(F)cc2)cc1`, the z-score was 0.0616.

Consider `CCOc1ccc2nc(/N=C/c3c(C)[nH]n(-c4ccc(C)cc4)c3=O)sc2c1`, for which the z-score was 10.6 (active).

`O=C(CSc1ncccn1)N/N=C/c1cccc([N+](=O)[O-])c1` showed a z-score of 1.35.

The compound `CCOC(=O)c1ccc(CNCc2ccc(C)cc2)cc1` returned a z-score of 0.302.

Take `Brc1ccccc1-c1nnc2sc(Cc3ccccc3)nn12`: the z-score turned out to be -2.32.

With `COc1ccc(N2C(=O)CC(N3CCN(c4ccc(C(=O)c5cccnc5)cc4)CC3)C2=O)cc1` (stereo unspecified), the z-score is -0.186.

As to `COc1ccc2nc3oc(C(=O)Nc4ccc(OC)c(OC)c4)cc3cc2c1`, the z-score was 4.91 (active).

With `Cn1c(=O)c2c(nc(SCC(=O)NCc3ccco3)n2C)n(C)c1=O`, the z-score worked out at 0.332.

The compound `COc1ccc(OC)c(CN(CCCN2CCOCC2)S(=O)(=O)c2ccc(NC(C)=O)cc2)c1` showed a z-score of -0.129.

The compound `O=C1CCC(=O)N1OCCCOc1ccc(Br)cc1Cl` came in with a z-score of 0.401.

Regarding `CCCSc1nn2c(=O)c3ccccc3nc2s1`, the z-score was -0.252.

In turn, `CCOC(=O)N1CCN(C(=O)CSc2ncccn2)CC1` yielded a z-score of 0.107.

The compound `CO/N=C/c1ccc(Sc2ccc(C)cc2)c([N+](=O)[O-])c1` yielded a z-score of -0.349.

`CC(C)Oc1ccc(Cc2cnc(N)nc2N)cc1` gave a z-score of 1.03.

For `CCOc1ccc(C2=NNC(c3cccs3)=Nc3ccc(OCC)cc32)cc1`, the z-score is -0.166.

`C/C(=N\NC(=O)c1ccco1)c1cc2ccccc2o1` displayed a z-score of 0.664.

The compound `O=C(Oc1ccc(Cl)c2cccnc12)c1cccc([N+](=O)[O-])c1` had a z-score of 0.0891.

Regarding `CC(=O)Nc1ccc(SCC(=O)c2cc(C)n(-c3ccccc3)c2C)cc1`, the z-score was 0.162.

The compound `CCCCn1nnnc1SCC(=O)c1cc(Cl)ccc1OC` yielded a z-score of -1.36.

The compound `CC(Oc1ccc(Cl)cc1Cl)C(=O)NCCN1CCOCC1` (stereo unspecified) displayed a z-score of 0.00607.

`C[N+]1=C(/C=C/Nc2ccccc2Cl)C(C)(C)c2ccccc21` had a z-score of 0.3.

In turn, `CC(=O)Nc1nc2ccccc2n1CCN(C)C` yielded a z-score of -0.911.

As for `Cc1ccc(-c2nnc3c4ccccc4c(C)nn23)cc1S(=O)(=O)N1CCN(C)CC1`, the z-score was found to be -0.999.

The compound `CC1(C)NC(=O)N(CCSc2ccc(Cl)cc2)C1=O` returned a z-score of -0.257.

Regarding `COc1ccc(NC(=O)COC(=O)CC2CC3CCC2C3)c([N+](=O)[O-])c1` (stereo unspecified), the z-score was -0.182.

In turn, `COc1ccc(CN(C)CC(=O)Nc2cc(OC)c([N+](=O)[O-])cc2C)c(OC)c1` displayed a z-score of -0.503.

With `CCC1Cc2c(nc3c4c(nc(N5CCOCC5)c(C#N)c24)NC(C)=N3)O1` (stereo unspecified), the z-score was -0.387.

Regarding `Cn1c(=O)c2c(ncn2CC(=O)N/N=C/c2ccco2)n(C)c1=O`, the z-score is 1.59.

The values are drawn from PubChem BioAssay AID488969 (Vanderbilt High Throughput Screening Facility, 2010).
